# Bioassay records (PubChem BioAssay)
# SARS PLpro yeast: qHTS of Yeast-based Assay for SARS-CoV PLP | actives 0.19% (n = 330,000) | S. cerevisiae expressing SARS-CoV PLpro, growth rescue | AID 485353, 2010 | Potency, µM (top dose mostly 32.9 µM), for inactives: top-dose activity, positive = growth rescue, hits mostly activators; calls by dose curve; also: potency is read from the fitted curve at half-maximal effect; 0% is about no effect; nearly all actives have a fitted effect of over 55% in size
# HCMV inh: qHTS Assay for inhibitors of the human cytomegalovirus (HCMV); HFF cells, HCMV-luciferase reporter, 72 h; hits give low values; activity change, negative = inhibition, % at 57.5 µM; actives 4.5% (n = 410,000); AID 1259415, 2018; in the data active = activity change below about -60%; inconclusive = no clear call, values can overlap the other calls; inactive = above about -39%; also: % is scaled to controls: 0 for no effect and ±100 for the full control effect
#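 Screen run at 2 compound doses on HFFs infected with reporter HCMV, MOI 1 PFU/cell. Luciferase activity from cell lysates at 72 h post infection gave inhibition relative to buffer-only and Salinomycin wells.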
# FMDV antiviral: High Throughput Screening for Foot and Mouth Disease Virus Antivirals. actives 1.2% (n = 410,000). Potency, µM (titrated, usually from 57.9 µM), without a hit: at the highest dose activity change, negative = inhibition, actives largely listed as inhibitors. FMDV antiviral cell-based qHTS. AID 1159524, 2015; calls by dose curve; tested in HEK293T cells; also: read-out not given here; potency is read from the fitted curve at half-maximal effect; % is scaled to controls: 0 for no effect and ±100 for the full control effect; nearly all actives have a fitted effect of over 45% in size
# Lassa entry inh: qHTS for Inhibitors of binding or entry into cells for Lassa Virus; Lassa virus pseudotype entry inhibition, cell reporter; Potency, µM (series often up to 37.9 µM), inactives show top-dose activity change, negative = inhibition, hits mostly inhibitors; actives 1.2% (n = 300,000); AID 540256, 2011; calls by dose curve; tested in HEK293 cells; also: potency is read from the fitted curve at half-maximal effect; % is scaled to controls: 0 for no effect and ±100 for the full control effect; nearly all actives have a fitted effect of over 50% in size
# MARV entry inh: qHTS for inhibitors of binding or entry into cells for Marburg Virus; Marburg virus pseudotyped entry inhibition, cell reporter; Potency, µM (highest dose often 37.8 µM), without a hit: at the highest dose activity change, negative = inhibition, actives largely listed as inhibitors; actives 1.8% (n = 300,000); AID 540276, 2011; calls by dose curve; tested in HEK293 cells; also: potency is read from the fitted curve at half-maximal effect; % is scaled to controls: 0 for no effect and ±100 for the full control effect
# HCV inh: qHTS Assay for Inhibitors of Hepatitis C Virus (HCV); Huh7.5.1 HCVcc-Cre infection, luciferase reporter, 44 h; Potency, µM (top dose mostly 41.8 µM), inactives show top-dose activity change, negative = inhibition, usual class: inhibitors; actives 3.4% (n = 340,000); active = well fitted inhibition curve with a large enough effect; inconclusive = small, poorly fitted or top-dose-only effect, or another doubt; inactive = no such curve, though single readings can be large or run the other way; also: potency is read from the fitted curve at half-maximal effect; % is scaled to controls: 0 for no effect and ±100 for the full control effect
#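 Cells seeded at 1,000/well and cultured 4 h, then compounds added followed by HCVcc-Cre virus (~0.5 moi). After 44 h further culture, luciferase substrate was added, plates held 15 min at room temperature, and luminescence read for 15 sec.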
# Starred values were filed as active, the others as inactive; ? = inconclusive; . = not tested or not shown; [ ] = remark or other dose. A selection: hits, their analogues and other compounds. The true share with any hit is near 8%.
SMILES,SARS PLpro yeast,HCMV inh,FMDV antiviral,Lassa entry inh,MARV entry inh,HCV inh
COc1ccc(C(C)c2cc3c(cc2OCC(=O)O)OCO3)cc1 (stereo not drawn),.,-14,.,.,.,.
COc1cccc(C(=O)N=c2sc3c(C)ccc(OC)c3n2C)c1,4%,58,55%,.,.,?
COc1ccc(COC(=O)N/N=C2/C[C@@H](O)[C@@H](O)[C@@H]3[C@@H]4C(=O)N(Cc5ccc6c(c5)OCO6)C(=O)[C@H]4CC[C@@H]23)cc1,.,.,.,.,4%[14.2 µM],.
Cc1ccc(N(CC(=O)N2CCN(c3cc(C)ccc3C)CC2)S(=O)(=O)c2c(C)nn(C)c2C)cc1,.,-72*,-29%,-26%[46.1 µM],?,.
COC(=O)CC=C[C@@H](C)[C@H](OC)c1cc(OC)ccc1Br,.,.,.,.,3%[14.2 µM],.
O=C(O)c1ccc(NC(=S)NC(=O)c2ccc3ccccc3c2)cc1,0%,7,1%,10%,-17%,9%
Cc1cc(C)c2[nH]c(=O)c(CN(Cc3cccs3)C(=S)NCC3CCCO3)cc2c1 (stereo not drawn),3%,-39,-11%,?,?,-9%
Cc1ccccc1-n1ccnc1SCC(=O)Nc1cccc(S(=O)(=O)NC2=NCCC2)c1,-5%,-61*,19%,?,2%,-1%
CCC(NC(=O)c1cc(COc2ccc(F)cc2Cl)on1)c1ccncc1 (stereo not drawn),-4%,?,-15%,.,.,4µM*
O=C1c2[nH]nc(-c3ccccc3O)c2C(c2ccc(Cl)cc2)N1CCc1ccccc1 (stereo not drawn),.,-95*,?,?,?,.
CCOC(=O)C1CCN(Cc2cc(=O)n3c(-c4ccccc4)csc3n2)CC1,-2%,-16,-18%,-1%,19%[46.1 µM],11%
CC(=O)c1sc(NC(=O)c2cc(-c3ccccc3)nn2-c2ccccc2)nc1C,-20%,-3,?,?,?,?
Cc1c(C(=O)N(C)C2CCOC2)sc2ncnc(NCc3ccc4c(c3)OCO4)c12 (stereo not drawn),.,.,11%,.,.,.
Nc1ncnc2c1nc(Sc1ccc(Cl)cc1)n2[C@@H]1O[C@@H]2COP(=O)(O)O[C@H]2[C@H]1O,.,18,-15%,.,.,-1%
Cc1ccc(CNc2cc(-c3nn4c(C)nnc4s3)ccc2C)s1,-8%,89,-21%,-29%,?,?
CCOc1cc(NC(=S)NCC2CCCO2)c(OCC)cc1NC(=O)c1cccc(C)c1 (stereo not drawn),5%,-30,3.2µM*,?,1.6µM*,?
COCCNCCCCOc1c(Cl)cc(C)cc1Br,4%,-5,-29%,-20%,?,11µM*
CCC(C#N)(CC)P(=S)(c1ccccc1)c1ccccc1,-34%,-73*,-11%,-4%,3%,1%
CNCCc1cnc[nH]1,.,.,7%,.,.,.
COc1ccccc1CNS(=O)(=O)c1cnc(N)nc1,.,?,2%,3%[46.1 µM],.,.
O=C(c1ccc2c(c1)OCO2)N1C[C@@H]2[C@H](c3ccccc31)[C@H](CO)N2CC1CCCC1,.,-27,.,.,.,.
Cc1ccc(-c2nc3nc(C)cc(N4CCN(c5cccc(C)c5)C(C)C4)n3n2)cc1 (stereo not drawn),.,8,-5%,17%[46.1 µM],27%[46.1 µM],.
O=C1c2ccc3c4c(ccc(c24)C(=O)N1c1cccc(O)c1)C(=O)N(c1cccc(O)c1)C3=O,2%,-88*,?,.,-1%,5µM*
Cc1cccc(C)c1NC(=O)Cn1nnc(C(=O)Nc2ccc(F)cc2F)c1N,1%,-65*,-9%,.,.,-11%
O=C(Nc1ccc(NC(=O)c2ccco2)nc1)c1cccc(F)c1,-2%,15,-2%,10µM*,?,?
SMILES,SARS PLpro yeast,HCMV inh,FMDV antiviral,Lassa entry inh,MARV entry inh,HCV inh
COc1cc(/C=C2\SC(=O)N(Cc3ccc(Cl)cc3)C2=O)cc([N+](=O)[O-])c1O,1%,-23,?,?,?,-17%
C/C=C(\C)C(=O)OC1[C@H](OC(C)=O)C2(CO)C(CC1(C)C)C1=CCC3C4(C)CCC(O[C@@H]5O[C@H](C(=O)O)[C@@H](O[C@@H]6O[C@H](CO)[C@@H](O)[C@H](O)[C@H]6O)[C@H](O)[C@H]5O[C@H]5O[C@H](CO)[C@@H](O)[C@H](O)[C@H]5O)[C@](C)(CO)C4CCC3(C)[C@]1(C)C[C@H]2O (stereo partly drawn),.,.,28µM*,.,.,3.2µM*
COc1ccc(N2CCN(C(c3ccccc3F)c3sc4nc(-c5ccco5)nn4c3O)CC2)cc1 (stereo not drawn),.,-2,29%,1%[46.1 µM],.,.
CN(C)S(=O)(=O)N1CCN(c2ccnc3cc(Cl)ccc23)CC1,4%,.,0%,.,.,-18%
Cc1c(C(=O)C(=O)N2c3ccccc3CC2C)c2ccccc2n1C (stereo not drawn),-7%,-64*,3%,?,?,-29%
COc1cc([N+](=O)[O-])cc(/C=C2/SC(=S)N(Cc3ccccc3)C2=O)c1O,-11%,-88*,?,.,.,-28%
CC1(C)CC(=O)C2=C(C1)Oc1nc3ccccc3cc1C2C(C#N)C#N (stereo not drawn),-16%,122,8.9µM*,16µM*,?,?
CCCCCn1c(N)c(C(=O)NCCN2CCOCC2)c2nc3ccccc3nc21,0%,-40,?,?,?,-5%
CN(C)C(=O)Oc1ccc(Br)c2ccccc12,0%,-2,0%,0%[46.1 µM],-14%[46.1 µM],-21%
O=C(/C=C/c1cccc(C(F)(F)F)c1)Nc1cccc(C(F)(F)F)c1,-41%,-99*,-54%,?,?,?
CCCCc1nc2ccccc2n2c(-c3ccc(C)cc3)c3c(=O)n(C)c(=O)n(C)c3c12,.,9,-4%,?,-2%[46.1 µM],.
Cc1ccc2[nH]c(C(F)(F)F)cc(=O)c2c1,-2%,-73*,-19%,?,?,9%
CN(C(=O)c1nc(-c2cccc(F)c2)n2c1CCCCC2)c1ccccc1F,.,-62*,-13%,4%[46.1 µM],.,.
CC(=O)Nc1ccc(S(=O)(=O)N2c3ccc(F)cc3CCC2C)cc1 (stereo not drawn),.,-31,-9%,.,.,-23%
CC(C)CN(C(=O)CN1CCOCC1)c1c(N)n(CC(C)C)c(=O)[nH]c1=O,11%,-72*,-22%,5%,-23%,4%
CC1(C)C(=O)OC(c2cc(Br)ccc2O)C(C)(C)C1=O (stereo not drawn),11%,?,35µM*,-2%,-5%,13%
CSc1nnc(CCNC(=O)c2ccc(-c3cccc(F)c3)cc2)n1-c1ccc(F)cc1,.,.,0%,.,.,.
CCc1nc(N2CCN(C(=O)c3ccco3)CC2)c2c3c(sc2n1)CCCC3,-13%,-24,?,?,?,?
CC[n+]1c(C)n(C)c2cc(S(=O)(=O)N(C)C)ccc21,1%,-4,-4%,20%,20%[14.2 µM],8%
